This is an account of results in PubChem BioAssay (NCATS).

A short description of assay [1]: NS1 protein of Zika virus - qHTS assay to identify small molecule inhibitors in human HEK 293 cells (AID 1347053). Further: nearly all actives have a fitted effect of over 55% in size. Further: potency means the concentration at half of the fitted maximal effect. In a few lines:
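Read-out is a two-antibody TR-FRET for ZIKV NS1, normalized between uninfected cells and infected cells. Compound added 1 h before MR766 infection at MOI 0.5; human HEK 293 cells incubated 24 h, 37 C.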
Background: qHTS replaces the single test concentration by a dilution series.

Assay [2] can be described thus: qHTS of pediatric cancer cell lines to identify multiple opportunities for drug repurposing: Primary screen for TC32 cells (AID 1347089). Further: nearly all actives have a fitted effect of over 60% in size. Further: potency means the concentration at half of the fitted maximal effect. In outline: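 Measured quantity: luminescence from CellTiter-Glo, reflecting metabolically active TC32 cells following 48 h of compound. Curves came straight from multi-point titrations, with 8 or 11 points in primary and 11 in confirmatory screening.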

Assay [3] in a line: qHTS of pediatric cancer cell lines to identify multiple opportunities for drug repurposing: Primary screen for DAOY cells (AID 1347090). Further: nearly all actives have a fitted effect of over 55% in size. Further: potency means the concentration at half of the fitted maximal effect. In a few lines: (§1)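 Viability measured as metabolically active cells via CellTiter-Glo luminescence following 48 hours of compound exposure, 11-point dilutions in confirmatory testing. 500-1,000 cells/well plated 5 hours before dosing; controls were DMSO and 2.3 µM bortezomib.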

Assay [4] is described as follows: qHTS of pediatric cancer cell lines to identify multiple opportunities for drug repurposing: Primary screen for SJ-GBM2 cells (AID 1347091). Further: potency means the concentration at half of the fitted maximal effect. In a few lines:
as §1

A short description of assay [5]: qHTS of pediatric cancer cell lines to identify multiple opportunities for drug repurposing: Primary screen for A673 cells (AID 1347092). Further: nearly all actives have a fitted effect of over 45% in size. Further: potency means the concentration at half of the fitted maximal effect. In outline:
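Cells are plated, rested 5 h, dosed by pintool, incubated 48 h, then lysed with CellTiter-Glo and read by luminescence. DMSO is the neutral control; bortezomib at 2.3 uM final is the positive control.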

Assay [6] in a line: qHTS of pediatric cancer cell lines to identify multiple opportunities for drug repurposing: Primary screen for BT-37 cells (AID 1347094). Further: potency means the concentration at half of the fitted maximal effect. In a few lines:
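Luminescence from CellTiter-Glo served as readout of metabolically active cells after 48 h compound exposure. Titrations: MIPE 11-point, from 0.78 nM; NPC 8-point, from 0.59 nM (final). Concentration-response curves came straight from the primary screen.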

Assay [7] can be described thus: qHTS of pediatric cancer cell lines to identify multiple opportunities for drug repurposing: Primary screen for SK-N-MC cells (AID 1347093). Further: potency means the concentration at half of the fitted maximal effect. In outline:
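Metabolically active cells were quantified by ATP-dependent luminescence (CellTiter-Glo, 15 min at room temperature) following 48 h treatment. Cells had been plated at 500-1,000 per well and settled for 5 h beforehand.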

In assay [8] the target is Atrial natriuretic peptide receptor 1 (Homo sapiens) (UniProt P16066). Put plainly: Natriuretic polypeptide receptor (hNpr1) antagonism - Pilot screen (AID 1347049; calls by dose curve;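 further: agonist-evoked cGMP luminescence read 20 min after hNppA addition; series mostly up to about 58 µM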). In outline: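 cGMP-sensor HEK293/hNpr1 cells, 1500/well, plated overnight at 37C. 2% GloSensor reagent, 2 h RT. Compound (23 nL pin transfer) 30 min RT, baseline luminescence pre-read. 0.1 nM hNppA, 20 min RT, post-read.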
Sequence of Atrial natriuretic peptide receptor 1 (Homo sapiens) (P16066 whole entry, looked up): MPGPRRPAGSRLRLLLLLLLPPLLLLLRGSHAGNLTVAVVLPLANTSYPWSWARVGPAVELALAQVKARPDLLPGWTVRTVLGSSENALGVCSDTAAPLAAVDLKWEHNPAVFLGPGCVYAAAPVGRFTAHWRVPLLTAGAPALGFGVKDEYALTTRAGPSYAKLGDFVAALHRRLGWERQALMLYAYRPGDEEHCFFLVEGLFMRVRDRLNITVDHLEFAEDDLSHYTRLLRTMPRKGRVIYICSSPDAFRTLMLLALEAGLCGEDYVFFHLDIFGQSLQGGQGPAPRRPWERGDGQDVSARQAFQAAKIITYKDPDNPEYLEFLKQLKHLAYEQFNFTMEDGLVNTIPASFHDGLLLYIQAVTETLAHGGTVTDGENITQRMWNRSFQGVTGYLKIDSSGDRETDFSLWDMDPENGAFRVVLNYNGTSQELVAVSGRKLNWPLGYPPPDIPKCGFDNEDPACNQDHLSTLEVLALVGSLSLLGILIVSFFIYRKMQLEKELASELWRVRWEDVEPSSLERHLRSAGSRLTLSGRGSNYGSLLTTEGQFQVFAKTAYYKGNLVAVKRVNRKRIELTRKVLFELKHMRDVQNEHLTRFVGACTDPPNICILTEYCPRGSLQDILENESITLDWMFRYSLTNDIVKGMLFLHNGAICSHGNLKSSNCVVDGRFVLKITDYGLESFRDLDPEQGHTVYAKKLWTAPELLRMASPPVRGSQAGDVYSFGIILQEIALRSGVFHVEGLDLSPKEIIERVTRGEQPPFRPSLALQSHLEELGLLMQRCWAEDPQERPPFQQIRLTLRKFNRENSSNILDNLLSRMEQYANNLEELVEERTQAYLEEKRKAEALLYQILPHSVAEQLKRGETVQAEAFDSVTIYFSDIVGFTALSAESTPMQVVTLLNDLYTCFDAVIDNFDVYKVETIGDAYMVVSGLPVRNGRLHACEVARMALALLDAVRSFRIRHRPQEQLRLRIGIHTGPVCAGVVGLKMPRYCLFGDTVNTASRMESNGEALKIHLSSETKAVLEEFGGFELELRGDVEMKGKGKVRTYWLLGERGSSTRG

For assay [9], the target named is Atrial natriuretic peptide receptor 2 (Homo sapiens) (UniProt P20594). Description: Natriuretic polypeptide receptor (hNpr2) antagonism - Pilot subtype selectivity assay (AID 1347050; calls by dose curve). In outline:
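Luminescence from a genetically encoded cGMP luciferase biosensor in hNpr2-expressing HEK293 cells is read before and 20 min after adding 1 nM hNppC. Test compounds, in interplate 1:5 titrations, are added 30-50 min ahead of the agonist.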

Assay [10] deals with T1, Tyrosine-protein phosphatase non-receptor type substrate 1 (Homo sapiens) + Leukocyte surface antigen CD47 (Homo sapiens) (UniProt P78324+Q08722). Put plainly: CD47-SIRPalpha protein protein interaction - LANCE assay qHTS validation (AID 1347057; active means well fitted curve in the direction sought with a large enough effect in the signal ratio, with a control signal flat, not every such curve was filed as active; the % refers to the signal ratio; further: series mostly up to about 38 µM). In outline:
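Inhibition of soluble CD47/SIRPalpha ectodomain association by titrated compounds, measured as 665/615 nm time-resolved FRET ratio after sequential 30 min room-temperature incubations.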

Assay [11] concerns the target T1, Tyrosine-protein phosphatase non-receptor type substrate 1 (Homo sapiens) + Leukocyte surface antigen CD47 (Homo sapiens). Description: CD47-SIRPalpha protein protein interaction - Alpha assay qHTS validation (AID 1347059).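 Further: bead proximity luminescence from CD47 binding SIRPalpha after compound preincubation with SIRPalpha.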 In a few lines:
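SIRPalpha-biotin 25 nM + cpd, 30 min RT, dark; add CD47-His 12.5 nM, 30 min; add Ni-NTA/SAV beads 10 ug/mL, 30 min; AlphaScreen. Buffer PBS pH 7.4 + 0.05% IGEPAL CA-630. Non-biotinylated SIRPalpha as control inhibitor.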

Assay [12] has the same target. Description: CD47-SIRPalpha protein protein interaction - HTRF assay qHTS validation (AID 1347058; active means well fitted curve in the direction sought with a large enough effect in the signal ratio, not every such curve was filed as active; the % refers to the signal ratio; further: series mostly up to about 38 µM). In outline:
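Soluble extracellular domains (6His-CD47, Avi-tag-biotinylated SIRPalpha) in PBS pH 7.4 with 0.05% IGEPAL CA-630. Compounds were preincubated 30 min at RT with CD47 and anti-His-Eu, then SIRPalpha and SAV-XL665 were added. TR-FRET 665/615 ratio.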
Background: In TR-FRET formats the signal depends on donor and acceptor labels being close together.

Assay [13] deals with Parathyroid hormone/parathyroid hormone-related peptide receptor (Homo sapiens) (UniProt Q03431). Description: qHTS for PTHR1 Agonists: Optimization Screen against the NCGC LOPAC library (AID 1347079).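 Further: GloSensor cAMP luminescence in HEK-293 GP2 cells expressing human PTHR1 with IBMX.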 In outline:
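HEK-293 GP2 cells, PTHR1 + GloSensor cAMP; 3000 cells/well, o/n. Luciferin + IBMX 0.5mM each (stock), 1 hr 37C. Cpd titration, 1 hr 37C. Lum after 15 min RT. Ctrl M-PTH(1-15) top 10uM.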

Where “and” joins values, the source holds several entries; their conditions need not be identical. Equal values may be shown once. Inconclusive results are not listed. More than one record can exist for a structure, and the calls need not agree. Calls of active or inactive are those of the source. Unless noted, the call rests on the fitted dose curve; in most records, active means well fitted curve in the direction sought with a large enough effect; inconclusive means small, poorly fitted or top-dose-only effect, or another doubt; inactive means no such curve, though single readings can be large; an effect the other way counts as inactive or inconclusive.

Sequence of Atrial natriuretic peptide receptor 2 (Homo sapiens) (P20594 whole entry, looked up): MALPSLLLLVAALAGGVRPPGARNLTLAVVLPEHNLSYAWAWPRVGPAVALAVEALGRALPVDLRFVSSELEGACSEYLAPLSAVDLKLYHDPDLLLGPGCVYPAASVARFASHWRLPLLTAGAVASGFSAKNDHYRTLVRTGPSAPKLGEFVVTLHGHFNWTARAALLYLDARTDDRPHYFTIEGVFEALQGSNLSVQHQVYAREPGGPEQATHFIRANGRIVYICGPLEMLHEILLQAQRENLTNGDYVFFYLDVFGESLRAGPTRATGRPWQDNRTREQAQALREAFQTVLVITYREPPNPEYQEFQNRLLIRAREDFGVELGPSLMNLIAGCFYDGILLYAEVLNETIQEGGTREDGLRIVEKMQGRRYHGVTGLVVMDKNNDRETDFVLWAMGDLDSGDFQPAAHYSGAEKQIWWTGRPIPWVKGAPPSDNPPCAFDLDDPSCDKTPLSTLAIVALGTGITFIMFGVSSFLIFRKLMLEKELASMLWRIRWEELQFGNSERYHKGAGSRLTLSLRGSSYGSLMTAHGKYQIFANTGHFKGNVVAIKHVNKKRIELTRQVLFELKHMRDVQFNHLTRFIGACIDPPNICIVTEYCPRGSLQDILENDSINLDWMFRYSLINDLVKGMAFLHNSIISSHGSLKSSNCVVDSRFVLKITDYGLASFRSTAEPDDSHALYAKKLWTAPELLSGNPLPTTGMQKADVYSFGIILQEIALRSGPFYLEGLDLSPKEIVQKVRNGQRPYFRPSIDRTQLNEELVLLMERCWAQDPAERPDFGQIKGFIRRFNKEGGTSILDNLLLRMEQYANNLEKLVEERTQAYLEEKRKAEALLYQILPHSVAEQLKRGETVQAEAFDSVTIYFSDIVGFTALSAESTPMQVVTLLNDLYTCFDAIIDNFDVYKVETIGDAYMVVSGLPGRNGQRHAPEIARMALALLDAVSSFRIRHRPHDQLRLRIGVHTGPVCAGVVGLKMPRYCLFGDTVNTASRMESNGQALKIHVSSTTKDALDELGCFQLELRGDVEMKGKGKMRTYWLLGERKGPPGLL
T1 sequence (P78324 whole entry, looked up, the tested form may be a part): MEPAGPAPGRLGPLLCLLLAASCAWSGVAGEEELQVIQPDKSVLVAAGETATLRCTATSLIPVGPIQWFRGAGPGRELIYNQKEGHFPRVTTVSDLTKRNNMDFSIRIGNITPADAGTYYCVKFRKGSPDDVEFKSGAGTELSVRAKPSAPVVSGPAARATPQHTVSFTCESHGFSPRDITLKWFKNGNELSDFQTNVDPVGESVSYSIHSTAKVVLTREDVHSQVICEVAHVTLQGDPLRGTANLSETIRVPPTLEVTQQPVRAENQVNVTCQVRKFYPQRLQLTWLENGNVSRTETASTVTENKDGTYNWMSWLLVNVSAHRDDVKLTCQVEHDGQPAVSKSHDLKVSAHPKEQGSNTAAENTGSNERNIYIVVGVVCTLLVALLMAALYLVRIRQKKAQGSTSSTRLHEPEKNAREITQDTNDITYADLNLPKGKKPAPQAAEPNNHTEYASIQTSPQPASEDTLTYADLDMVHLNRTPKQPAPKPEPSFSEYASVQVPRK
T1 sequence (Q08722 whole entry, looked up, the tested form may be a part): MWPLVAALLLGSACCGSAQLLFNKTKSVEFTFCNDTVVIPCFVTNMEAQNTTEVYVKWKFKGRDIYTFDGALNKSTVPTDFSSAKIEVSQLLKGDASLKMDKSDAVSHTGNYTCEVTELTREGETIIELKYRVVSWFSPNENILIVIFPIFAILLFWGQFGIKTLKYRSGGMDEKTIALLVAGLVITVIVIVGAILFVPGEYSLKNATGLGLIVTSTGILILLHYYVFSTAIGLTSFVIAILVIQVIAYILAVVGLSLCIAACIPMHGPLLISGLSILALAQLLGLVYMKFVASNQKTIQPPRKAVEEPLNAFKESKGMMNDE
Sequence of Parathyroid hormone/parathyroid hormone-related peptide receptor (Homo sapiens) (Q03431 whole entry, looked up): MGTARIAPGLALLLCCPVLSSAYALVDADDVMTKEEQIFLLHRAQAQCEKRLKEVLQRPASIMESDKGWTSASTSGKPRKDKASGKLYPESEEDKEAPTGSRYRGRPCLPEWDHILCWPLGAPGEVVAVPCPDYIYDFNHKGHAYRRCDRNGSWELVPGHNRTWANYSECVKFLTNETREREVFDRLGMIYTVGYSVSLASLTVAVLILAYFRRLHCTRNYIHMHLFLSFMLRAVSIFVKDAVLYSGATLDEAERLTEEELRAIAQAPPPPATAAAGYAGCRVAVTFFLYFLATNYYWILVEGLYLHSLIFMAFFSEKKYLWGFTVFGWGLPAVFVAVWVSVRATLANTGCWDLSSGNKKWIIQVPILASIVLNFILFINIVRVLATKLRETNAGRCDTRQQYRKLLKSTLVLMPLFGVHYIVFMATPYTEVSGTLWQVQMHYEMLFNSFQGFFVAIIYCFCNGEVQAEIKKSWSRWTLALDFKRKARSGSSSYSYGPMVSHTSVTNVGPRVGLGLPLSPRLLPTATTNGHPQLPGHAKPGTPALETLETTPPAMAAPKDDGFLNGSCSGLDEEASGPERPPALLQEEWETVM

For the compound `CN(Cc1cc(Br)cc(Br)c1N)C1CCCCC1`, the Potency result in assay [1], in [2], in assay [3], in assay [4], in assay [5] and in assay [6] was “inactive” throughout.

In the case of `CCOc1cc(N)c(Cl)cc1C(=O)NCC1CN(Cc2ccc(F)cc2)CCO1` (configuration not stated), the Potency entry in assay [1], in [2], in assay [3], in assay [4], in assay [5] and in assay [6] was “inactive” in each case.

Regarding `CN(C)CCc1c[nH]c2ccc(CS(=O)(=O)N3CCCC3)cc12`, the Potency entry in assay [1], in [2], in [4], in [5], in assay [7] and in [6] was “inactive” in each case.

For `O=C(O)c1ccc(-n2nc(-c3ccccc3O)nc2-c2ccccc2O)cc1`, the Potency result in assay [1] was “inactive”. In addition, the Potency in assay [4] was 20.9 µM (active); in assay [6] it was 24.6 µM (active).

Regarding `COc1cc2ncnc(Nc3cccc(Cl)c3)c2cc1OC`, the Potency result in assay [8], in assay [9] and in [1] was “inactive” each time. The outcome in [10] and in assay [11] was inactive. For the same compound, the Potency in [6] was 21.7 µM (active).

With `O=C(NCC1CN(c2ccc(N3CCOCC3=O)cc2)C(=O)O1)c1ccc(Cl)s1` (configuration not stated), the Potency result in assay [1], in assay [2], in assay [3], in [4], in assay [5] and in assay [6] was “inactive” in each case.

With `CC(C)(Sc1cc(C(C)(C)C)c(O)c(C(C)(C)C)c1)Sc1cc(C(C)(C)C)c(O)c(C(C)(C)C)c1`, the Potency entry in assay [1], in [2], in assay [3], in [4] and in [6] was “inactive” throughout.

Take `Cc1onc(-c2ccccc2Cl)c1C(=O)N[C@@H]1C(=O)N2[C@@H]1SC(C)(C)[C@@H]2C(=O)O`: the Potency entry in assay [1], in assay [2], in assay [3], in assay [4], in assay [5] and in [7] was “inactive” in each case. The Potency result in assay [6] was “inactive”.

For `Cc1nnc(NS(=O)(=O)c2ccc(N)cc2)s1`, the Potency result in assay [1] and in [2] was “inactive” each time. Further, the Potency in assay [7] was 0.833 µM (active).

Take `Nc1ccc(S(=O)(=O)Nc2ccccn2)cc1`: the Potency entry in [1], in assay [2], in [4], in assay [5], in assay [7] and in assay [6] was “inactive” throughout.

As to `COc1ccc(C(=O)CC(=O)c2ccc(C(C)(C)C)cc2)cc1`, the Potency entry in [1] is “inactive”.

For the compound `CCOC(=O)c1ccc(OC(=O)CCCCCN=C(N)N)cc1`, the Potency result in assay [1], in [3], in assay [4], in [5], in [7] and in assay [6] was “inactive” in each case.

Consider `CC1CC2C3CCC4=CC(=O)C=C[C@]4(C)[C@@]3(F)[C@@H](O)C[C@]2(C)[C@@]1(O)C(=O)CO` (some centres not stated), for which the Potency entry in [8], in assay [9], in assay [1], in assay [2], in assay [3] and in [4] was “inactive” throughout. Further, the Potency result in assay [6] is “inactive”. The result in assay [10], in assay [12], in [11] and in [13] was inactive. For the same compound, the Potency in assay [7] was 13.2 µM (active).

Turning to `Cc1cccc(Nc2ccncc2S(=O)(=O)NC(=O)NC(C)C)c1`, the Potency result in [1], in assay [4], in assay [5], in assay [7] and in assay [6] was “inactive” throughout.

Consider `COC(=O)Nc1nc2ccc(C(=O)c3ccccc3)cc2[nH]1`, for which the Potency result in assay [1] is “inactive”. In addition, the Potency is 106 nM (active) and 1.18 µM (active) in [3]; 0.376 µM (active) in assay [4]; 106 nM (active) and 935 nM (active) in assay [5]; 53.1 nM (active) and 332 nM (active) in assay [7]; 347 nM (active) and 2.43 µM (active) in [6].

As for `CC(C)(C#N)c1cc(Cn2cncn2)cc(C(C)(C)C#N)c1`, the Potency result in assay [1], in assay [2], in assay [4], in [5], in assay [7] and in assay [6] was “inactive” each time.

For `COc1ncnc(NS(=O)(=O)c2ccc(N)cc2)c1OC`, the Potency result in assay [1], in [2], in assay [3], in [4], in assay [5] and in assay [7] was “inactive” in each case. Also, the Potency result in [6] is “inactive”.

On to `CCN[C@H]1C[C@H](C)S(=O)(=O)c2sc(S(N)(=O)=O)cc21`, for which the Potency entry in assay [1], in [2], in [3], in assay [4], in [5] and in assay [7] was “inactive” in each case. In addition, the Potency entry in [6] was “inactive”.

Consider `COc1cccc(N(C)C(=S)Oc2ccc3c(c2)CCCC3)n1`, for which the Potency result in [1] is “inactive and 18.7 µM (active)”. Also, the Potency entry in assay [2], in assay [4], in assay [5] and in assay [6] was “inactive” in each case.

Consider `CCCCCCNC(=O)n1cc(F)c(=O)[nH]c1=O`, for which the Potency result in assay [1] and in assay [4] was “inactive” in each case. For the same compound, in assay [7], the Potency was 16.6 µM (active).

In the case of `CCn1cc(C(=O)O)c(=O)c2cc(F)c(N3CCN(C)CC3)cc21`, the Potency entry in [1], in assay [4], in assay [5], in assay [7] and in [6] was “inactive” throughout.

Turning to `CC[C@H](NC(C)C)[C@H](O)c1ccc(O)c2[nH]c(=O)ccc12`, the Potency result in [1], in [2], in [3], in assay [4], in assay [5] and in [7] was “inactive” each time. Moreover, in [6], the Potency result is “inactive”.

On to `O[C@@H](CNC[C@H](O)[C@H]1CCc2cc(F)ccc2O1)[C@@H]1CCc2cc(F)ccc2O1`, for which the Potency entry in assay [2] and in [3] was “inactive” throughout. Further, the Potency was 20.9 µM (active) in [4] and 27.6 µM (active) in assay [6].

As to `Cc1nnc(C(=O)NC(C)(C)c2nc(C(=O)NCc3ccc(F)cc3)c(O)c(=O)n2C)o1`, the Potency entry in assay [1], in assay [2], in [3], in assay [4], in [5] and in assay [7] was “inactive” in each case. In addition, the Potency entry in assay [6] was “inactive”.

Regarding `CC(N)C12CC3CC(CC(C3)C1)C2` (configuration not stated), the Potency result in [1], in [4], in assay [5], in assay [7] and in assay [6] was “inactive” in each case.

Turning to `Nc1nc(=S)c2[nH]cnc2[nH]1`, in assay [1], the Potency result was “inactive”. Moreover, the Potency was 3.33 µM (active) in [2]; 2.11 µM (active) and 1.87 µM (active) in [3]; 0.935 µM (active) in assay [4]; 841 nM (active) and 743 nM (active) in assay [5]; 2.99 µM (active) and 1.66 µM (active) in assay [7]; 2.46 µM (active) and 1.93 µM (active) in [6].

For `Cc1ncc([N+](=O)[O-])n1CCO`, the Potency entry in assay [1], in assay [2], in assay [3], in [4], in [5] and in [7] was “inactive” each time. Besides, in assay [6], the Potency result was “inactive”.

As to `CCN(CC)CC#CCOC(=O)C(O)(c1ccccc1)C1CCCCC1` (configuration not stated), the Potency result in assay [8], in [9], in assay [1], in assay [3], in assay [5] and in assay [7] was “inactive” in each case. The Potency result in assay [6] is “inactive”. Further, in assay [13], the outcome was inactive.
